Results taken from PubChem BioAssay AID686979 (National Center for Advancing Translational Sciences (NCATS), 2013).
Hit rate of the full screen: of about 420,000 compounds, about 50,000 (12%) were called active. Inconclusive results (about 26%) are left out. Calls come from the whole dose curve; as a rule, active = well fitted inhibition curve with a large enough effect; inconclusive = small, poorly fitted or top-dose-only effect; inactive = flat fitted curve, though single readings scatter. This excerpt belongs to a sample that is enriched for actives. Where a SMILES comes first, the peptide text is derived from it. [ ]: non-standard residue; d: D form. The star is where a group is joined. ξ: configuration not given here. Cbz = O=C(OCc1ccccc1)*; ξL = CC(C)CC(N)C(=O)O; ξP = O=C(O)C1CCCN1

Test: qHTS for Inhibitors of human tyrosyl-DNA phosphodiesterase 1 (TDP1): qHTS in cells in presence of CPT; note: nearly all actives have a fitted effect of over 55% in size
Settings: chicken DT40 Tdp1-/-;hTDP1 cells + 20 nM CPT, ATP luminescence, 48 h; series mostly up to 46.2 µM; activity change, negative = growth inhibition: at the top concentration
Procedure, shortened: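 Cell growth measured by CellTiter-Glo luminescence after a minimum 48 h, 37 C compound exposure with 20 nM CPT in Tdp1-knockout DT40 cells stably expressing hTDP1, seeded 400/well; qHTS titration format.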
% is set by controls: 0 for no effect and ±100 for the full control effect; potency is the fitted concentration of half-maximal effect.

| SMILES | activity change, negative = growth inhibition | Potency |
| --- | --- | --- |
| O=C(COc1ccc2c(c1)CCC2)N1CCN(c2ccc(F)cc2)CC1 | 10.3% (inactive) | – |
| O=[N+]([O-])c1ccc(N=NNc2ccc([N+](=O)[O-])cc2)cc1 | -12.5% (inactive) | – |
| CC(C)Nc1nnc(SC(C)C(=O)N(C)C2CCCCC2)s1 (centres undefined) | -9.32% (inactive) | – |
| CC1CCCCC12NC(=O)N(CC(=O)OCC(=O)NCc1ccc(F)cc1)C2=O (centres undefined) | 6.76% (inactive) | – |
| COc1ccc(-c2nn(-c3ccccc3)cc2/C=N/Nc2ccccn2)cc1OC | – | 7.31 µM (active) |
| COc1ccc(CCNC(=O)/C(C#N)=C2\N=C(NC(=O)c3cccs3)c3ccccc32)cc1 | – | 10.3 µM (active) |
| O=C(Nn1cc(C(=O)N2CCN(c3ccccc3F)CC2)c2ccccc2c1=O)c1cnccn1 | – | 14.6 µM (active) |
| Cc1ccc(S(=O)(=O)N(CC(O)CN2C(=O)NC(C)(C)C2=O)c2cccc([N+](=O)[O-])c2)cc1 (centres undefined) | -5.2% (inactive) | – |
| COc1ccc2[nH]cc(CCNc3ncnc4ccc(-c5ccc(C(=O)N(C)C)cc5)cc34)c2c1 | – | 20.6 µM (active) |
| COc1ccc(-c2nc3cc([N+](=O)[O-])ccc3o2)cc1OC | 27.4% (inactive) | – |
| Cc1cc(-c2ccc(/C=N/n3cnnc3)o2)c([N+](=O)[O-])cc1C | -3.41% (inactive) | – |
| COc1ccccc1CNC(=O)CS(=O)(=O)c1cccc2nsnc12 | -18.4% (inactive) | – |
| COc1ccc(/C=C2\NC(=O)[C@@H]3Cc4ccccc4CN3C2=O)cc1 | -14.1% [at 9.04 µM] (inactive) | – |
| CC1=C(C)CC(C(=O)NNC(=O)c2ccccc2O)C(C(=O)O)C1 (centres undefined) | – | 18.4 µM (active) |
| CCOC(=O)Nc1sc(C(=O)N(C)C)c(C)c1C(=O)OCC | -13.3% (inactive) | – |
| COc1ccccc1C(=O)NNC(=O)c1ccc(NC(=O)c2ccccc2)cc1 | -24.4% (inactive) | – |
| N#C/C=C(/c1ccc(F)cc1)N1CCOCC1 | -2.86% (inactive) | – |
| CCN1CC(CN(C)Cc2nc(-c3ccc(Cl)cc3)no2)CC1=O (centres undefined) | – | 16.4 µM (active) |
| CC(=O)NCCC(=O)Nc1nc(C)c(Cc2ccc3c(c2)OCO3)s1 | -1.58% (inactive) | – |
| CCOC(=O)C1CCN(C(=O)CN2C(=O)c3cccnc3Oc3ccc(C)cc32)CC1 | 1.02% (inactive) | – |
| CN(c1ccc(C(=O)NCCC2=CCCCC2)cc1)S(C)(=O)=O | -18.6% (inactive) | – |
| CCn1cc(C(=O)N(C)Cc2ccccc2)c(=O)c2cc(S(=O)(=O)N3CCCCCC3)ccc21 | 2.57% (inactive) | – |

| SMILES | activity change, negative = growth inhibition | Potency |
| --- | --- | --- |
| Cc1ccc(Cn2c(=O)n(Cc3nc(-c4ccccc4)no3)c(=O)c3cc4c(cc32)OCO4)cc1 | -3.36% (inactive) | – |
| CC(C)CC(NC(=O)C1CCCN1C(=O)[C@@H](C)NC(=O)OCc1ccccc1)C(=O)NCC(N)=O (some centres undefined) (Cbz-[dA][ξP][ξL]G-NH2) | 11.9% (inactive) | – |
| Cc1ccc(S(=O)(=O)NCC2CCC(C(=O)N3CCOCC3)CC2)cc1 (centres undefined) | 11.6% (inactive) | – |
| CN(C)S(=O)(=O)c1cccc(C(=O)OCC(=O)N2CCCC2=O)c1 | -12.8% (inactive) | – |
| Cc1cccc(C(=O)NCCCN(C)CCCNC(=O)c2cccc(C)c2)c1 | 2% (inactive) | – |
| O=C1C(Sc2cccc(F)c2)=C[C@@]2(O)CC[C@@H](O)[C@]1(Sc1cccc(F)c1)[C@H]2O | – | 16.4 µM (active) |
| CN(C)CCOc1cccc(Br)c1 | 3.6% (inactive) | – |
| CCOc1ccc(NS(=O)(=O)c2ccc(N)cc2)nn1 | -8.34% (inactive) | – |
| CCN(CC)c1ccc(C2C(C(N)=O)=C(C)Nc3nc(SCc4ccccc4)nn32)cc1 (centres undefined) | -2.6% (inactive) | – |
| c1cnc(Nc2nc(-c3ccc4ccccc4c3)cs2)nc1 | – | 29.1 µM (active) |
| CN1CCN(CCNC(=O)Nc2ccccc2[N+](=O)[O-])CC1 | 1.85% (inactive) | – |
| COc1ccc(CCNC(=O)C2CCCN2C(=O)Nc2ccccc2)cc1OC (centres undefined) | 1.85% (inactive) | – |
| Cc1sc2ncnc(N3CCC(C(=O)NNC(=O)c4ccc(F)cc4)CC3)c2c1C | – | 18.4 µM (active) |
| OC(CNCc1ccc2c(c1)OCO2)COc1ccccc1 (centres undefined) | -2.53% (inactive) | – |
| O=C(CNS(=O)(=O)c1ccc2ccccc2c1)Nc1ccc(F)c(F)c1F | 3.97% (inactive) | – |
| CC(C)CC(=O)Nc1ccc(Cc2ccncc2)cc1 | -22.1% (inactive) | – |
| Cc1ccc2nc(SCC(=O)N3CCN(c4ccccc4)CC3)nc(=O)n2c1 | -25.1% (inactive) | – |
| O=C1NC(O)CCN1C1CC(O)C(CO)O1 (centres undefined) | -0.775% (inactive) | – |
| CCOc1ccc(NC(=O)CCC(=O)NNC(=O)NC2CCCCC2)cc1 | -25.9% (inactive) | – |
| Cc1cc(/C=C2\SC(=O)N(C)C2=O)c(C)n1-c1cccc(C(=O)O)c1 | -27.4% (inactive) | – |
| COc1ccc(C(=O)COC(=O)c2ccc3ccccc3n2)cc1 | – | 20.6 µM (active) |
| Cc1ccc(NC(=O)CSCC(=O)Nc2sccc2C#N)cc1 | 2.86% (inactive) | – |

| SMILES | activity change, negative = growth inhibition | Potency |
| --- | --- | --- |
| Cc1ccc(C(=O)Nc2ccccc2F)cc1S(=O)(=O)N1CCOCC1 | -22.7% (inactive) | – |
| CC(=O)Nc1ccc(-c2cn3cccnc3n2)cc1 | -9.08% (inactive) | – |
| O=C(COC(=O)/C=C/c1cccs1)NC1CCCCC1 | -15.2% (inactive) | – |
| O=C(CN1C(=O)NC2(CCCCC2)C1=O)N1CCN(C(=O)c2cccs2)CC1 | 9.19% (inactive) | – |
| CC(C)NC(=O)Nc1ccc2c(c1)C(=O)N([C@H](C)CO)C[C@H](C)[C@@H](CN(C)Cc1ccc(C(F)(F)F)cc1)OCCCC[C@@H](C)O2 | – | 13 µM (active) |
| O=C(CCc1c[nH]c2ccccc12)NCCOc1ccccc1 | 0.982% (inactive) | – |
| CC(=O)N1CCN(CC(C)(C)NS(=O)(=O)c2ccc(C)cc2)CC1 | -13.6% (inactive) | – |
| Cc1cc2c(cc1S(=O)(=O)CCC(=O)NCc1ccccc1)OCC(=O)N2 | 5.34% (inactive) | – |
| COc1ccc(NC(=O)C2C3CCC(O3)C2C(=O)O)cc1OC (centres undefined) | -3.95% (inactive) | – |
| CCOC(=O)C=Cc1ccc(C(=O)OCC)[nH]1 | – | 13 µM (active) |
| CC(C)(C)Cc1nnc(NC(=O)c2cc(-c3ccccc3)nc3ccccc23)s1 | 1.81% (inactive) | – |
| CC(=O)NCC(=O)N1CCCC(C(=O)c2ccc3c4c(cccc24)CC3)C1 (centres undefined) | -25.7% (inactive) | – |
| CCOc1ccc(NC(=O)CCC(=O)N2CC(C)Oc3ccc(C)cc32)cc1 (centres undefined) | – | 25.9 µM (active) |
| c1ccc(-c2ccccc2OCCN2CCCCC2)cc1 | -24.5% (inactive) | – |
| O=C(C1CC(=O)N(c2ccc(Br)cc2)C1)N1CCCC1 (centres undefined) | -5.65% (inactive) | – |
| O=c1ccc2cc(S(=O)(=O)Nc3ccccc3F)ccc2o1 | -5.21% (inactive) | – |
| Cc1ccc(C)c(N2CCN(C(=O)CCc3c(C)nc4c(c3C)c(=O)n(C)c(=O)n4C)CC2)c1 | -1.63% (inactive) | – |
| COc1cccc(-c2nc(S(=O)(=O)c3ccc(C)cc3)c(NCc3ccccc3)o2)c1 | – | 16.4 µM (active) |
| O=C(NC1CCCCC1)c1cc([N+](=O)[O-])ccc1N1CCOCC1 | -4.33% (inactive) | – |
| C/C(=N\NC(=O)CCn1nc(C)cc1C)C(C)(C)C | 21.5% (inactive) | – |
